Abeta yeast res – qHTS for compounds that reverse cellular toxicity of Amyloid beta (A-beta) peptide in yeast: Primary Screen | actives 0.063% (n = 410,000) | Potency, µM (highest dose often 46.1 µM), most hits filed as activators | yeast expressing A-beta42, growth rescue, OD600, 48 h; response scale: 0% DMSO, 100% iron-clioquinol control; note: nearly all actives have a fitted effect of over 55% in size
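Yeast growth medium received pinned compounds, then yeast cells expressing toxic A-beta were added; plates incubated at 30 C for 48 hr. Growth read as absorbance at 600 nm, normalized to DMSO and equimolar FeCl3 plus clioquinol controls.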
aSyn yeast inh – qHTS of alpha-syn Inhibitors. Potency, µM (doses to about 46.1 µM), for the others: at the highest dose growth rescue (activation), most hits filed as activators. Yeast expressing alpha-synuclein, growth rescue, BacTiter-Glo, 24 h. AID 652106, 2013. actives 0.14% (n = 370,000); note: % of control where 0% means no effect; nearly all actives have a fitted effect of over 65% in size
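Screening used galactose-induced yeast with toxic alpha-synuclein levels, exposed to compound for 24 hr at 30 deg C. Cell growth, read with BacTiter-Glo luminescence, gave the measured signal.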
FUS suppressor – qHTS for Suppressors of FUS Proteinopathy: Primary screen using FUS-linked yeast assay; S. cerevisiae FUS-expressing, growth rescue, OD600, 24 h; Potency, µM (titrated, usually from 76.6 µM), most hits filed as activators; actives 0.24% (n = 390,000); AID 1347120, 2019;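 note: plate controls were DMSO vehicle for no effect and reference control for full effect; nearly all actives have a fitted effect of over 55% in size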
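Toxicity suppression screen in FUS-yeast. Cells induced with 2% galactose, starting OD 0.005, treated 24hr at 30C with compounds at multiple final concentrations; growth by OD600.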
ClpP mod – qHTS Assay for Activators of ClpP. ATP-dependent Clp protease proteolytic subunit (Bacillus subtilis (strain 168)), P80244. purified B. subtilis ClpP, FRET peptide cleavage, 20 min. Potency, µM (titrated, usually from 57.5 µM), for the others: top-dose activity change, negative = active. actives 1.9% (n = 340,000); active = well fitted falling curve with a large enough effect; inconclusive = small, poorly fitted or top-dose-only effect; inactive = no such curve, though single readings can be large or run the other way; note: the source files actives as falling curves though it sought activators and does not explain the sign; nearly all actives have a fitted effect of over 65% in size
Target sequence (P80244 whole entry, looked up): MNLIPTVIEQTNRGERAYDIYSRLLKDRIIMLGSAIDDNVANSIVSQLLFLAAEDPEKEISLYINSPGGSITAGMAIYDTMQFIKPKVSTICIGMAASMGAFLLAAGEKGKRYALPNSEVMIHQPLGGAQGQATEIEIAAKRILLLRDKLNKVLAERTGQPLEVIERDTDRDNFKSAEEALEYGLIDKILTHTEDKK
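Buffer: 100 mM Tris/HCl pH8, 100 mM KCl, 0.05% low protease BSA, 2.5% glycerol, 0.01% Tween-20. ClpP 10 microg/mL final; 20 min RT; delta FRET normalized to ADEP and DMSO controls.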
TDP43 rescue – qHTS of TDP-43 Inhibitors. Potency, µM (highest dose often 46.1 µM), without a hit: at the top dose growth rescue (activation), actives largely listed as activators. actives 1.8% (n = 410,000). TDP-43 expressing yeast growth rescue, BacTiter-Glo, 24 h. AID 652104, 2013; note: % of control where 0% means no effect; nearly all actives have a fitted effect of over 50% in size
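Yeast expressing TDP-43 (pregrown in raffinose, seeded at OD600=0.02 in galactose medium) exposed to compounds 24 hr at 30 deg C. Growth read by BacTiter-Glo luminescence; rescue of toxicity appears as increased signal.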
MmCpn inh – Inhibitors of TCP-1 ring complex (TRiC) of Methanococcus maripaludis (MmCpn): qHTS; Chaperonin Mm-Cpn (Methanococcus maripaludis); purified Mm-Cpn ATPase, ADP Transcreener TR-FRET; Potency, µM (top dose mostly 76.9 µM), inactives show top-dose activity, negative = inhibition, most hits filed as inhibitors; actives 0.031% (n = 330,000); note: % is set by controls: 0 for no effect and ±100 for the full control effect; nearly all actives have a fitted effect of over 80% in size
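ATPase turnover read by TR-FRET ADP competition (Eu cryptate antibody/ADP-d2, 665/590 nm): 10uM ATP final, 25nM Mm-CPN final, 30 min 37degC after 10-min compound preincubation, pH 7.4 Tris/KCl/MgCl2/DTT buffer.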
Starred values were filed as active, the others as inactive; i = inactive; u = inconclusive; x = no result given. The list is not random: actives were taken first. Their share in the collection is about 3.6%. Unless noted, calls come from the whole dose curve; as a rule, active = well fitted curve in the direction sought with a large enough effect; inconclusive = small, poorly fitted or top-dose-only effect, or another doubt; inactive = no such curve, though single readings can be large; an effect the other way counts as inactive or inconclusive. Potency is the fitted concentration of half-maximal effect.

SMILES	Abeta yeast res	aSyn yeast inh	FUS suppressor	ClpP mod	TDP43 rescue	MmCpn inh
CC(=O)c1sc2c(c1C)c(=O)n(-c1ccc(Cl)cc1)c(=O)n2Cc1ccc(Cl)cc1	i	x	i	2%	17%	x
CC(=O)N1c2ccccc2Oc2cc3ccccc3cc21	i	9%	i	-1%	13µM*	-1%
CCN(CC)CCCNC(=O)c1ccc2c(=O)n(CCc3ccccc3)c(=O)[nH]c2c1	i	x	i	4%	20%	x
Cc1c(C(=O)N(C)C)sc2c1c(=O)n(-c1ccccc1C(F)(F)F)c(=O)n2Cc1ccccc1C#N	i	x	i	-3%	0%	x
COC(=O)Cn1c(=NC(=O)c2ccc(OC)cc2)sc2cc(OC)ccc21	i	-6%	i	25µM*	14%	-1%
COc1cc(OC)c(NC(=O)C(NS(=O)(=O)c2cccc3nsnc23)c2ccccc2)cc1Cl (stereo not given)	i	x	22µM*	0%	7%	x
COc1ccccc1N(C)S(=O)(=O)c1ccc(Cl)c(C(=O)NNC(=O)c2ccccc2O)c1	i	-2%	u	0%	11%	1%
O=C(CC1SC(N2CCCCC2)=NC1=O)Nc1ccc(C(=O)NCc2ccccc2)cc1 (stereo not given)	i	4%	x	0%	17%	1%
CC12CN3CC(C)(CN(C1)C3c1ccc([N+](=O)[O-])o1)C2=O (stereo not given)	i	-1%	i	0%	23%	-1%
CCNc1nc(NCc2ccc(F)cc2)c2cnn(C)c2n1	i	x	i	u	30%	x
CCOc1ccc(-c2c(C)nn3c(C)c(C(=O)Nc4cc(C)cc(C)c4)cnc23)cc1OCC	i	x	i	-2%	11%	x
Cc1cscc1-c1ccc(C(=O)Nc2c(C)cccc2C)o1	i	29%	i	1%	14µM*	x
O=C(c1cc(-c2cccs2)nc2ccccc12)N1CCN(S(=O)(=O)c2ccccc2)CC1	i	4%	u	25µM*	-14%	u
COC1=CC(=O)c2c(ccc3ncnc(N)c23)C1=O	i	-67%	x	0%	26%	x
COc1ccc(C2C(C#N)=C(N)N(c3ccccc3)C3=C2C(=O)CCC3)cc1Cn1cc([N+](=O)[O-])cn1 (stereo not given)	i	-10%	25µM*	1%	-12%	1%
CSc1ncc2c(n1)-c1ccccc1N(Cc1ccc(Cl)cc1)S2(=O)=O	i	x	i	-3%	16%	x
CCCCC1Cc2[nH][nH]c(=O)c2C(c2ccc(F)cc2)O1 (stereo not given)	i	26%	u	3%	u	x
c1ccc(CNc2nc(NCc3ccco3)nc(N3CCOCC3)n2)cc1	i	3%	i	1%	21%	1%
Cc1ccc(Sc2ccc(NC(=O)CCl)cc2)c(C)c1	u	16%	i	0%	11µM*	2%
Cc1ccc(C(=O)Nc2nnc(SCc3cc(=O)n4ccc(C)cc4n3)s2)cc1	i	x	i	5%	13%	x
O=C(OCCn1c(=S)sc2ccccc21)c1ccccc1	i	1%	x	-7%	11µM*	x
O=C(NCc1ccccc1)c1cc(C2CCCN(C(=O)CCCc3ccccc3)C2)on1 (stereo not given)	i	-3%	i	0%	35µM*	x
Cc1cc(=O)oc2cc(OC(C)C(=O)N3CCOCC3)ccc12 (stereo not given)	i	1%	i	14µM*	17%	-3%
C#CC(C)(C)NS(=O)(=O)c1cc(-c2nnc(Nc3ccc(C)cc3)c3ccccc23)ccc1C	i	x	i	-19%	10%	x
COc1cc(OC)cc(-c2cc3cc4c(cc3cn2)OCO4)c1	i	0%	i	u	u	-8%
SMILES	Abeta yeast res	aSyn yeast inh	FUS suppressor	ClpP mod	TDP43 rescue	MmCpn inh
COc1ccc(N(Cc2cc3ccc(C)cc3[nH]c2=O)C(=O)C2CCCO2)cc1 (stereo not given)	i	-5%	i	x	-16%	-2%
COc1ccc(CNc2oc(-c3ccc(COc4ccc(OC)cc4)o3)nc2C#N)cc1	i	x	i	22µM*	-1%	x
O=C(COc1ccccc1)NS(=O)(=O)c1ccc(Cl)cc1	i	0%	i	-1%	22%	-7%
COC(=O)C1CCCCN1C(=O)c1ccc2oc(C(C)C)nc2c1 (stereo not given)	i	-15%	i	-1%	-15%	-1%
O=C1C(Cl)=C(N2CCC(C(=O)O)CC2)C(=O)c2ccccc21	i	-1%	i	1%	18µM*	-5%
COc1ccccc1Cc1c(-c2ccco2)nc2c3ccccc3ccn12	i	1%	i	4%	22µM*	x
NC(N)=NC(N)=Nc1ccc(O)cc1	i	4%	i	-1%	18%	-1%
CCOc1ccc2nc(NC(=O)C3(C)CC3(Br)Br)sc2c1 (stereo not given)	u	-34%	i	-3%	18µM*	x
COC(=O)C1CSC(C(=O)OC)N1C(=O)Nc1ccc(Cl)cc1 (stereo not given)	i	5%	i	32µM*	12%	1%
CCCOc1ccc(CCC(=O)O)cc1	i	1%	i	1%	14µM*	4%
Cc1ccc(-c2nc(=Nc3ccccc3)sn2-c2ccccc2)cc1	x	-14%	x	0%	x	x
COc1ccc(CCNC(=O)C2CCC(=O)N(CC3CCCCC3)C2)cc1 (stereo not given)	i	-5%	x	32µM*	-10%	1%
COc1cc(NC(=O)CSc2nc(-c3ccc(C(C)C)cc3)no2)cc(OC)c1	i	x	i	0%	-13%	x
CCc1cc(C(=O)N2CCN(c3ccccc3OC)CC2)sc1C	i	3%	i	x	13µM*	1%
O=C(O)c1ccc(NCc2ccc(Br)cc2)cc1	i	3%	i	1%	3.5µM*	-2%
C=CCC[C@@H](CCCCC)OC(=O)/C=C/[C@H](O)[C@@H](O)C[C@H](O)CC=C	i	20µM*	u	-3%	28%	x
O=[N+]([O-])c1ccc(Nc2nc(NCCN3CCOCC3)nc(Nc3ccc(I)cc3)n2)cc1	x	-68%	x	0%	x	x
COc1cc2nc(SCc3ccc(Cl)cc3Cl)n(Cc3cccs3)c(=N)c2cc1OC	i	0%	i	u	25µM*	u
COc1ccc(-c2csc(C(O)c3ccc(F)cc3)n2)cc1OC (stereo not given)	i	13%	i	-6%	22µM*	x
